Assay outcomes from PubChem.
An excerpt weighted towards active compounds, which were near 1.6% of everything screened.
KCNQ2 pot: KCNQ2 (rat) channel potentiation | actives 0.54% (n = 310,000) | AID 2239 | CHO-K1 KCNQ2, FluxOR thallium flux fluorescence; active compounds read high | B-score at 10 µM | O88943;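 active = fluorescence ratio B-score at least 3 SD of library B-scores, with initial fluorescence B-score within 3 of them, cut at about 5.3 in these data; same plate scores as AID 2156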;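 note: B-score of peak minus minimum over baseline fluorescence ratio after K+ and Tl+ stimulus; positive B-score means potentiation of KCNQ2 with more thallium influx and brighter signal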
KCNQ2 inh: inhibitors of rat KCNQ2 potassium channel; B-score at 10 µM; actives 1.1% (n = 310,000); CHO-K1 KCNQ2, FluxOR thallium flux, 20 min; active compounds read low; AID 2156;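 active = fluorescence ratio B-score at most minus 3 library SDs, with starting brightness B-score within 2 library SDs, cut at about -5.5 in these data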
Kir21 conf inh: confirmation of mouse Kir2.1 potassium channel inhibitors. Tl flux remaining, % of negative control (active compounds read low), % at 10 µM. AID 2032. actives 41% (n = 2,300). Kir2.1-expressing cells, FluxOR thallium flux fluorescence; active compounds read low. shares compounds with KCNQ2 pot;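 active = Primary-screen hit whose thallium flux fell at least 3 control SD below untreated wells in both duplicates, with normal baseline fluorescence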
Target sequence (P35561 whole entry, looked up): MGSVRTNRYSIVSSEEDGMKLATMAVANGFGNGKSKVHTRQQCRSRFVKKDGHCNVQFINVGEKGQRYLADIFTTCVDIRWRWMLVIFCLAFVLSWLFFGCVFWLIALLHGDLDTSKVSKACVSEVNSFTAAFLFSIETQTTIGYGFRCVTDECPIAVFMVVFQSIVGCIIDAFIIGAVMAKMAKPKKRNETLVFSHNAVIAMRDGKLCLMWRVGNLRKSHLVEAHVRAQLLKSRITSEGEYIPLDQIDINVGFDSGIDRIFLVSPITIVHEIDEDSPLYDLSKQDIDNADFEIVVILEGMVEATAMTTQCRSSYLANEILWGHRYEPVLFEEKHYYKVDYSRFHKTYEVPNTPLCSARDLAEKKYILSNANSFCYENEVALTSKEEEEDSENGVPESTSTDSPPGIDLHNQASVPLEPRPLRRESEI
HEK293 Tl flux: parental HEK293 activity in Kir2.1 inhibitor counter-screen. shares compounds with KCNQ2 pot. parental HEK293 cells, FluxOR thallium flux fluorescence; 0% = unstimulated blank wells. FluxOR signal as % of negative control (100 = no effect), % at 10 µM. actives 19% (n = 2,300). AID 2105;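 active = dye signal at least 3 control SD above or below untreated wells in both duplicates, raw fluorescence within 3, either direction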;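 note: percent is based on the flux ratio of peak minus minimum fluorescence over baseline F0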
CHO-K1 ctr: alters thallium flux in parental CHO-K1 cells, KCNQ2 counter-screen; activity increase over 3SD of controls, % at 10 µM; FluxOR thallium flux fluorescence; zero = vehicle mean+3SD, 100% = vehicle-minus-blank window; shares compounds with KCNQ2 pot; actives 43% (n = 1,200); AID 2282;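 active = signal rise of at least 3 SD above the untreated control mean, in both duplicate wells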;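 note: counter screen of KCNQ2 potentiator hits so any rise reflects channel-independent effects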
KCNQ1 pot spec: tests whether KCNQ2 potentiators also act on human KCNQ1; CHO KCNQ1 stable, FluxOR thallium flux fluorescence; beyond 3SD, as % of vehicle-control signal; AID 2283; actives 28% (n = 1,200); activation over 3SD threshold, % at 10 µM; shares compounds with KCNQ2 pot;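 active = fluorescence ratio rise of at least 3 SD of vehicle wells above their mean, in both replicate wells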
KCNQ2 pot conf: confirmation of rat KCNQ2 potassium channel potentiators; shares compounds with KCNQ2 pot; CHO-KCNQ2 cells, FluxOR thallium flux fluorescence; potentiation, less the hit threshold, % at 10 µM; actives 68% (n = 1,200); AID 2287;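 active = fluorescence ratio rising 3 SD or more over the vehicle control mean in both replicates, plus primary screen hit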;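 note: peak minus minimum thallium fluorescence divided by baseline after K/Tl stimulus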
Kir2-1 sel: mouse Kir2.1 off-target activity of KCNQ2 potentiators | shares compounds with KCNQ2 pot | activity over 3SD threshold, % at 10 µM | actives 2% (n = 1,200) | HEK293 Kir2.1, FluxOR thallium flux fluorescence;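 active = fluorescence ratio rise of at least 3 SD above the vehicle-control mean, seen in both replicates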
KCNQ2 W236L pot: KCNQ2 potentiators acting on retigabine-insensitive rat KCNQ2 W236L mutant; shares compounds with KCNQ2 pot; CHO KCNQ2-W236L, automated patch clamp current; current increase over 3SD of negative controls (%), active compounds read high, % at 25 µM; actives 10% (n = 940);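 active = current increase at least 3 SD of the untreated controls above them in both duplicate recordings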
Of the large screens only hits and unclear results are named; the others gave an inactive call (follow-up assays come after a bar, where shown); ! = not active in a repeat.

CCOC(=O)c1c(NC(=O)CN2CCOCC2)sc2c1CC(C)(C)OC2	none
CN(C(=O)C1CCCCC1)C1(C)CCS(=O)(=O)C1 (configuration not stated)	none (no result: KCNQ2 pot)
CC(C)(Oc1ccc(Cl)cc1)C(=O)O	none
CC(C)(C)NC(=O)c1cnn(-c2ccccc2)c1NC(=O)c1ccccc1	none (no result: KCNQ2 pot)
CCCN(CCC)C(=O)c1cc(S(=O)(=O)N2CCCCC2)c[nH]1	none
CCC(Sc1nnnn1-c1ccccc1)C(=O)NC(C)c1ccccc1 (configuration not stated)	none (no result: KCNQ2 pot)
Cc1ccccc1N=C1NN=C(c2ccccc2F)CS1	none (no result: KCNQ2 pot)
Cc1ccc(C2=NOC(=O)/C2=C\c2ccccc2)cc1	none
Cc1cc(C(=O)c2ccccc2)c(NC(=O)CCl)s1	none (no result: KCNQ2 pot)
COc1ccc(CNC(=O)COC(=O)CCc2c[nH]c3ccccc23)cc1	none (no result: KCNQ2 pot)
CCN(Cc1ccccc1)S(=O)(=O)c1ccc2c(c1)NC(=O)CS2	none | Kir21 conf inh 73.0% | HEK293 Tl flux inactive
CCC1(c2ccc(Cl)cc2)NC(=S)N(c2ccc(C)c(C)c2)N1 (configuration not stated)	KCNQ2 pot 28.7 | Kir21 conf inh inactive | HEK293 Tl flux 537.0% | CHO-K1 ctr 21.0 | KCNQ1 pot spec inactive | KCNQ2 pot conf 67.5 | Kir2-1 sel inactive
Clc1ccc(OCCCNCc2ccccc2)c2ccccc12	KCNQ2 inh -7.6 | Kir21 conf inh 14% | HEK293 Tl flux 74%
CC(C)Cc1nc(SCC(=O)N2CCCC2)c2c(=O)n(C)c(=O)n(C)c2n1	KCNQ2 pot 6.52 | Kir21 conf inh inactive | HEK293 Tl flux inactive | CHO-K1 ctr 32.6 | KCNQ1 pot spec inactive | KCNQ2 pot conf 19.4 | Kir2-1 sel inactive | KCNQ2 W236L pot inactive
CCCn1nc(NC(=O)COC)c2cc3cccc(C)c3nc21	none (no result: KCNQ2 pot)
O=C(CSc1nncn1-c1cccnc1)Nc1cccc(C(F)(F)F)c1	none
c1ccc(CCN=C2CCCc3c2[nH]c2ccccc32)cc1	none (no result: KCNQ2 pot) | Kir21 conf inh 20% | HEK293 Tl flux 70%
O=C(Nc1cccc(O)c1)c1cc(S(=O)(=O)N2CCCC2)ccc1Cl	KCNQ2 pot 5.3 | Kir21 conf inh inactive | HEK293 Tl flux inactive | CHO-K1 ctr 40 | KCNQ1 pot spec inactive | KCNQ2 pot conf inactive | Kir2-1 sel inactive
COc1ccc(-c2cc(=O)oc3c(O)c(O)ccc23)cc1	none
CCN(c1ccccc1)S(=O)(=O)c1ccc(C(=O)Nc2ccncc2)cc1	KCNQ2 pot 8.2 | Kir21 conf inh inactive | HEK293 Tl flux inactive | CHO-K1 ctr 79 | KCNQ1 pot spec inactive | KCNQ2 pot conf 9.8 | Kir2-1 sel inactive | KCNQ2 W236L pot inactive
CC1(c2ccc3c(c2)OCO3)NC(=O)N(CC(=O)Nc2ccc(N3CCOCC3)cc2)C1=O (configuration not stated)	none (no result: KCNQ2 pot)
CCOc1ccc(CCNC(=O)CCc2nnc3ccc(N4CCCCC4)nn23)cc1OCC	none (no result: KCNQ2 pot)
C/C=C/c1ccc(OCC(O)CNCCc2ccc(OC)cc2)c(OC)c1 (configuration not stated)	none (no result: KCNQ2 pot) | Kir21 conf inh inactive | HEK293 Tl flux inactive
CCOc1ccc(NC(=O)Nc2c(C)n(C)n(-c3ccccc3)c2=O)cc1	none (no result: KCNQ2 pot)
Cc1cc(C)nc(S/C=C/C(=O)c2ccccc2F)n1	none (no result: KCNQ2 pot)
CCOc1ccc(NC(=O)c2ccco2)cc1	none
CCN1/C(=C/C=C/C=C/C=C/c2sc3ccccc3[n+]2CC)Sc2ccccc21	none (no result: KCNQ2 pot)
